According to the supplement of paper PMC10849652:
The full data set covers some 8,800 targets. This sample favours those with a hit. About 0.5% of all pairs of compound and target were hits.

compound: CC(C)C1=C2N=C(C=C(N2N=C1)NCC3=CC=CC=C3)NCCCCCCN; experiment: log2 fold change, soluble protein after heating vs DMSO (PISA); higher = thermal stabilisation; K562 lysate, 10 uM; active = over 0.2 and 3.5 SD of the protein, either way, in both replicates (recomputed)
Outline: (§1)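 Log-two fold change in thermal stability relative to solvent controls is reported from duplicates. For each sample, crude K562 extract from dounce-homogenised pellets in PBS pH 7.4 with 1 mM MgCl2, at 1 mg/mL protein, was treated with 10 μM compound for 30 min. Aliquots heated for 3 min across 48°C-58°C were pooled, brought to 0.5% NP-40 at 4°C and cleared at 21,000xg for 90 min. The supernatant was quantified by TMTpro 16plex LC-MS/MS with channel sums equalised.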

Sequence of UniProt P15498 (P15498 whole entry, looked up): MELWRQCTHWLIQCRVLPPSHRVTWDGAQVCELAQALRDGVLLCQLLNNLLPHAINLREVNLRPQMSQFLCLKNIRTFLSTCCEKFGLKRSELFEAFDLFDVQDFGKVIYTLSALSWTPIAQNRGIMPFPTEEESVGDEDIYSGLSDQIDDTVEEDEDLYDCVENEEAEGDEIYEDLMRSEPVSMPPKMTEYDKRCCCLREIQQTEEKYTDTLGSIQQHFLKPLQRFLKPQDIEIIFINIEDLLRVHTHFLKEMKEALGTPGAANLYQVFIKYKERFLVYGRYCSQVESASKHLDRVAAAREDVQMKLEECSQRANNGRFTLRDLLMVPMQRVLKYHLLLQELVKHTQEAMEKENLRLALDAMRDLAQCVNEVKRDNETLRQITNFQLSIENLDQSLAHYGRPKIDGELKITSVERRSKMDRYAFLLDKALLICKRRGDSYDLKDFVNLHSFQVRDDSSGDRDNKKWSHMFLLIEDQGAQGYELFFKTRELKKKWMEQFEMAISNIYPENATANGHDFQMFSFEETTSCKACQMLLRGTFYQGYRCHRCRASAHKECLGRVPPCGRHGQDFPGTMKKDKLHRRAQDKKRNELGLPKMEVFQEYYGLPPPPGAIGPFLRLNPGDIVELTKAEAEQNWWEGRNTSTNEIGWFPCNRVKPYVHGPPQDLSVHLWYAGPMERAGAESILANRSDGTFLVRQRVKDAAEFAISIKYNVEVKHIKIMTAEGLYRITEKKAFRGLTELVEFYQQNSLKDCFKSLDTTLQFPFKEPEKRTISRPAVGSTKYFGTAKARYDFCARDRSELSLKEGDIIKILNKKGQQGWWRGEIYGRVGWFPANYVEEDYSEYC
Sequence of UniProt P40818 (P40818 whole entry, looked up): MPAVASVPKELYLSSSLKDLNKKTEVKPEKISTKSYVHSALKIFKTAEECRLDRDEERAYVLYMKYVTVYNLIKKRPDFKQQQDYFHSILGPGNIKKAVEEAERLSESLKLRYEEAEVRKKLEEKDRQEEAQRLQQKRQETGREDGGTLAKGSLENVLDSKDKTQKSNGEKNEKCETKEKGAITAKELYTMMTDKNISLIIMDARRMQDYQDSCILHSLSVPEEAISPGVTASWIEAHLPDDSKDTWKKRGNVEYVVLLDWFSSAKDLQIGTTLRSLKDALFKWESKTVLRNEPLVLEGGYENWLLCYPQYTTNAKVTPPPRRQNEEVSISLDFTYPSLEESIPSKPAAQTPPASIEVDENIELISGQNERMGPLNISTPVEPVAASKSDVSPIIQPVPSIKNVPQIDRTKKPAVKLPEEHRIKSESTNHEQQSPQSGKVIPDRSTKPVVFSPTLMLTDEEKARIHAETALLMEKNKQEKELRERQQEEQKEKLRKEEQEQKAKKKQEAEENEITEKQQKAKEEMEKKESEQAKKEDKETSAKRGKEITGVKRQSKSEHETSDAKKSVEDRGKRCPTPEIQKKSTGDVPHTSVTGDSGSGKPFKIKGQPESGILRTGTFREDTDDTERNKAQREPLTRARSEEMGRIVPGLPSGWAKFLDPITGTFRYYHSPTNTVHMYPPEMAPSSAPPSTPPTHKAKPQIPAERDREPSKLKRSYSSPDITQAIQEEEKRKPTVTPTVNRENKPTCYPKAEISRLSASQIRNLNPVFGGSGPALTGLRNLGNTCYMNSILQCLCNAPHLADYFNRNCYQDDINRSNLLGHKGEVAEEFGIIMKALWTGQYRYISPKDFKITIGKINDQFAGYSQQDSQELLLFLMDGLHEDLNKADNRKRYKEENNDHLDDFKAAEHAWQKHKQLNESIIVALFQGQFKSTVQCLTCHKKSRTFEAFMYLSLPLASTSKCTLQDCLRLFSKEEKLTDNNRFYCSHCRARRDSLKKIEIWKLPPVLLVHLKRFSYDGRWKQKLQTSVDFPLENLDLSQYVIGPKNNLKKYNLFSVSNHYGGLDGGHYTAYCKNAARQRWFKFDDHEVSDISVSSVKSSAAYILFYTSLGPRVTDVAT
Sequence of UniProt Q9HAD4 (Q9HAD4 whole entry, looked up): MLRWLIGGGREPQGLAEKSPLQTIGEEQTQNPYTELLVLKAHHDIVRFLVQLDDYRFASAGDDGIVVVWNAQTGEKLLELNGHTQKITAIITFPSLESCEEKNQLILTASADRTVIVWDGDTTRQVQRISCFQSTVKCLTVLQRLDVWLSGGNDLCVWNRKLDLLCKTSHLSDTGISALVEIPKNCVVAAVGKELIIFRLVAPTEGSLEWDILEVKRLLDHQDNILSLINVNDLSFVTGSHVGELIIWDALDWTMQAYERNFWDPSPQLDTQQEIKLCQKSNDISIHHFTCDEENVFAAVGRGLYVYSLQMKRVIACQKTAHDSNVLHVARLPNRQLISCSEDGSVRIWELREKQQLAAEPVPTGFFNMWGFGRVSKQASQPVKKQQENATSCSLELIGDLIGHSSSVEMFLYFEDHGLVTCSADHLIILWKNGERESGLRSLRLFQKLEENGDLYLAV
Sequence of UniProt P50552 (P50552 whole entry, looked up): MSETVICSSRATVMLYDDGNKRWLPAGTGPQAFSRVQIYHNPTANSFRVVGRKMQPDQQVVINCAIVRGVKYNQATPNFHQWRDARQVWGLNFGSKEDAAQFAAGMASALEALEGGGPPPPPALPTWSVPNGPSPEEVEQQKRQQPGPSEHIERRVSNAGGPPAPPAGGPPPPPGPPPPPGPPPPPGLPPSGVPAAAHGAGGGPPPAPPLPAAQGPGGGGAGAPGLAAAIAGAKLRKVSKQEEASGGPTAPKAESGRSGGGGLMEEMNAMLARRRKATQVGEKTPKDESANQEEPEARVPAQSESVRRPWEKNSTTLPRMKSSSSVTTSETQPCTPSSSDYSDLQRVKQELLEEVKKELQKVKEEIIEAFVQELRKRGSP
Sequence of UniProt Q96NC0 (Q96NC0 whole entry, looked up): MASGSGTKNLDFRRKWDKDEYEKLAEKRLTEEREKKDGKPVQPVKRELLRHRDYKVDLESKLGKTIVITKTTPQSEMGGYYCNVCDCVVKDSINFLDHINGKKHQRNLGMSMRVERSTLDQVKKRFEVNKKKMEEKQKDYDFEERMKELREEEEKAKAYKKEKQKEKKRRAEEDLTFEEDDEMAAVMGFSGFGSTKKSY
Sequence of UniProt Q9H3U1 (Q9H3U1 whole entry, looked up): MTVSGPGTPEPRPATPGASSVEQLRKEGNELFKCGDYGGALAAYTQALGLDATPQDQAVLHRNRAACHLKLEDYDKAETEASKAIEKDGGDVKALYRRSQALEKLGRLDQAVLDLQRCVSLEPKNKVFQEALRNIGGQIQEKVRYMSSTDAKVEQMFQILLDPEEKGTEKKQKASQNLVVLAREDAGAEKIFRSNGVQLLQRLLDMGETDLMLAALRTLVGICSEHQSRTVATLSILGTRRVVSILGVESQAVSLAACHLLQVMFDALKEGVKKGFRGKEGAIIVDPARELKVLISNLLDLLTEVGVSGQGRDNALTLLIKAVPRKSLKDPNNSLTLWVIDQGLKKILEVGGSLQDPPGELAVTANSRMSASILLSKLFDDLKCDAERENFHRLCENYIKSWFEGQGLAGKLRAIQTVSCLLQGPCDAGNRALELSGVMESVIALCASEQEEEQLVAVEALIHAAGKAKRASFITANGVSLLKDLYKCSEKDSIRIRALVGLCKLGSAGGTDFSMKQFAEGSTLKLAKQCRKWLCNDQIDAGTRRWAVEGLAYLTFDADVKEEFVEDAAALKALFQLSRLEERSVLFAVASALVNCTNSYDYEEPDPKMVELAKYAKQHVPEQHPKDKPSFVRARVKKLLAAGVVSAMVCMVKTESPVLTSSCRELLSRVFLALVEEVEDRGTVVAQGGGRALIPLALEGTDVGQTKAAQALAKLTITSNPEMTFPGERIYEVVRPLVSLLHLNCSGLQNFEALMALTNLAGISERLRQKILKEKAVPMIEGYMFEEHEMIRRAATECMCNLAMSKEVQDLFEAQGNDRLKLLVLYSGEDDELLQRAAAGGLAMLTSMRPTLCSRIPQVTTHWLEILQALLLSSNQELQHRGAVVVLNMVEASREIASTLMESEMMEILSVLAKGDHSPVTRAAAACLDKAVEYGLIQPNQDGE
Sequence of UniProt Q9BRT2 (Q9BRT2 whole entry, looked up): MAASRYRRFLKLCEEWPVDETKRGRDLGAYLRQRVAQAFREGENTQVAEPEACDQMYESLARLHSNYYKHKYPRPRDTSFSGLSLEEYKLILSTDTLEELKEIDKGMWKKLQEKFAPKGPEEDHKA
Sequence of UniProt Q9Y4P8 (Q9Y4P8 whole entry, looked up): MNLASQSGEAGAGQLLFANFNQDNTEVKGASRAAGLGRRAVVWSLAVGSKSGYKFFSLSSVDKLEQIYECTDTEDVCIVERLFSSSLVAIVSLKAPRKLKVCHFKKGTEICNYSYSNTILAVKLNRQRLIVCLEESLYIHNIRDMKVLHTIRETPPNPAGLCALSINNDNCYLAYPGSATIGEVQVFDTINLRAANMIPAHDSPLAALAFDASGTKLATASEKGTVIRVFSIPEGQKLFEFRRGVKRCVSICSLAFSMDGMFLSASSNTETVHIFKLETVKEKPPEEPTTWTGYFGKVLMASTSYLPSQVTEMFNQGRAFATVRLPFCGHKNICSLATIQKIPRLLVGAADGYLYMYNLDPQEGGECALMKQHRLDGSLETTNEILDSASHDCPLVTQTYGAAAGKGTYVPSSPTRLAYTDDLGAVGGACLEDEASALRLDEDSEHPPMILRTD
Sequence of UniProt Q9NQZ2 (Q9NQZ2 whole entry, looked up): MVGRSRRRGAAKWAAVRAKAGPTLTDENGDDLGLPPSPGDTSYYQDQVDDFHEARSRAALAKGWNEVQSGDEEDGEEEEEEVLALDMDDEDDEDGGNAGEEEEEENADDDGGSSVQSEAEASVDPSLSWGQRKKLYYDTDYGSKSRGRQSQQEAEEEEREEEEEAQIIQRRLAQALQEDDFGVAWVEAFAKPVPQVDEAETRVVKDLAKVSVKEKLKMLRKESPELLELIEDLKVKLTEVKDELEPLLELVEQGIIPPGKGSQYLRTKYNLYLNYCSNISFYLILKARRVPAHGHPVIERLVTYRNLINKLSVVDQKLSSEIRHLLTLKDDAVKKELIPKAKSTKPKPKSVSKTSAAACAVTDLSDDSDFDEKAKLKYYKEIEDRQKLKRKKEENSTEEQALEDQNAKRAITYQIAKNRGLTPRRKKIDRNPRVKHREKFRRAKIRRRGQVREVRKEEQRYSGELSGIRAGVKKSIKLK

| Target | log2 fold change |
| --- | --- |
| UQCC2 (UniProt Q9BRT2) | 0.018 (inactive) |
| ZZEF1 (UniProt O43149) | -0.014 (inactive) |
| YME1L1 (UniProt Q96TA2) | 0 (inactive) |
| WIPI2 (UniProt Q9Y4P8) | 0.022 (inactive) |
| VPS37B (UniProt Q9H9H4) | -0.028 (inactive) |
| WDR41 (UniProt Q9HAD4) | -0.015 (inactive) |
| WRN (UniProt Q14191) | -0.016 (inactive) |
| UNC45A (UniProt Q9H3U1) | -0.009 (inactive) |
| USP10 isoform 2 (UniProt Q14694) | -0.006 (inactive) |
| ZNF346 (UniProt Q9UL40) | -0.012 (inactive) |
| USP8 (UniProt P40818) | 0.015 (inactive) |
| UTP3 (UniProt Q9NQZ2) | -0.058 (inactive) |
| USP48 (UniProt Q86UV5) | -0.009 (inactive) |
| YEATS4 (UniProt O95619) | 0.001 (inactive) |
| VASP (UniProt P50552) | -0.009 (inactive) |
| VPS16 (UniProt Q9H269) | -0.014 (inactive) |
| WRNIP1 (UniProt Q96S55) | 0.001 (inactive) |
| ZMYM1 (UniProt Q5SVZ6) | -0.022 (inactive) |
| WRB (UniProt O00258) | -0.024 (inactive) |
| ZMYM2 (UniProt Q9UBW7) | -0.039 (inactive) |
| ZMAT2 (UniProt Q96NC0) | 0.035 (inactive) |
| XPO5 (UniProt Q9HAV4) | -0.039 (inactive) |
| YTHDC2 (UniProt Q9H6S0) | 0.013 (inactive) |
| YRDC (UniProt Q86U90) | 0.027 (inactive) |
| ZBTB33 (UniProt Q86T24) | 0.141 (inactive) |
| VPS11 (UniProt Q9H270) | 0.001 (inactive) |
| VAC14 (UniProt Q08AM6) | 0.002 (inactive) |
| VAV1 (UniProt P15498) | 0.009 (inactive) |
| UTP18 (UniProt Q9Y5J1) | 0.033 (inactive) |
| ZHX1 (UniProt Q9UKY1) | 0.127 (inactive) |

compound: CC1=C(C(CC(=O)N1)C2=CC=C(C=C2)C(F)(F)F)C(=O)NC3=C(C=C4C(=C3)C=NN4)F; experiment: as above
Outline: as §1

| Target | log2 fold change |
| --- | --- |
| UQCC2 (UniProt Q9BRT2) | -0.022 (inactive) |
| ZZEF1 (UniProt O43149) | -0.005 (inactive) |
| YME1L1 (UniProt Q96TA2) | -0.04 (inactive) |
| WIPI2 (UniProt Q9Y4P8) | 0.042 (inactive) |
| VPS37B (UniProt Q9H9H4) | 0 (inactive) |
| WDR41 (UniProt Q9HAD4) | 0.03 (inactive) |
| WRN (UniProt Q14191) | 0.023 (inactive) |
| UNC45A (UniProt Q9H3U1) | -0.007 (inactive) |
| USP10 isoform 2 (UniProt Q14694) | -0.025 (inactive) |
| ZNF346 (UniProt Q9UL40) | -0.08 (inactive) |
| USP8 (UniProt P40818) | 0.004 (inactive) |
| UTP3 (UniProt Q9NQZ2) | 0.026 (inactive) |
| USP48 (UniProt Q86UV5) | 0.018 (inactive) |
| YEATS4 (UniProt O95619) | 0.01 (inactive) |
| VASP (UniProt P50552) | -0.007 (inactive) |
| VPS16 (UniProt Q9H269) | -0.015 (inactive) |
| WRNIP1 (UniProt Q96S55) | 0.045 (inactive) |
| ZMYM1 (UniProt Q5SVZ6) | -0.049 (inactive) |
| WRB (UniProt O00258) | -0.025 (inactive) |
| ZMYM2 (UniProt Q9UBW7) | -0.008 (inactive) |
| ZMAT2 (UniProt Q96NC0) | -0.004 (inactive) |
| XPO5 (UniProt Q9HAV4) | -0.014 (inactive) |
| YTHDC2 (UniProt Q9H6S0) | 0.003 (inactive) |
| YRDC (UniProt Q86U90) | -0.006 (inactive) |
| ZBTB33 (UniProt Q86T24) | -0.027 (inactive) |
| VPS11 (UniProt Q9H270) | 0.003 (inactive) |
| VAC14 (UniProt Q08AM6) | -0.008 (inactive) |
| VAV1 (UniProt P15498) | -0.004 (inactive) |
| UTP18 (UniProt Q9Y5J1) | 0.057 (inactive) |
| ZHX1 (UniProt Q9UKY1) | 0.109 (inactive) |

compound: CC1=C(C2=C(C=C1)C(=O)C3=CC=CC=C3N2CCCN)C; experiment: as above
Outline: as §1

| Target | log2 fold change |
| --- | --- |
| UQCC2 (UniProt Q9BRT2) | 0.016 (inactive) |
| ZZEF1 (UniProt O43149) | -0.063 (inactive) |
| YME1L1 (UniProt Q96TA2) | 0.003 (inactive) |
| WIPI2 (UniProt Q9Y4P8) | -0.018 (inactive) |
| VPS37B (UniProt Q9H9H4) | -0.008 (inactive) |
| WDR41 (UniProt Q9HAD4) | -0.054 (inactive) |
| WRN (UniProt Q14191) | 0.019 (inactive) |
| UNC45A (UniProt Q9H3U1) | 0.002 (inactive) |
| USP10 isoform 2 (UniProt Q14694) | 0.018 (inactive) |
| ZNF346 (UniProt Q9UL40) | 0.111 (inactive) |
| USP8 (UniProt P40818) | -0.007 (inactive) |
| UTP3 (UniProt Q9NQZ2) | -0.123 (inactive) |
| USP48 (UniProt Q86UV5) | 0 (inactive) |
| YEATS4 (UniProt O95619) | -0.004 (inactive) |
| VASP (UniProt P50552) | 0.038 (inactive) |
| VPS16 (UniProt Q9H269) | -0.029 (inactive) |
| WRNIP1 (UniProt Q96S55) | 0.013 (inactive) |
| ZMYM1 (UniProt Q5SVZ6) | -0.008 (inactive) |
| WRB (UniProt O00258) | -0.141 (inactive) |
| ZMYM2 (UniProt Q9UBW7) | -0.018 (inactive) |
| ZMAT2 (UniProt Q96NC0) | -0.021 (inactive) |
| XPO5 (UniProt Q9HAV4) | -0.01 (inactive) |
| YTHDC2 (UniProt Q9H6S0) | -0.023 (inactive) |
| YRDC (UniProt Q86U90) | -0.015 (inactive) |
| ZBTB33 (UniProt Q86T24) | 0.109 (inactive) |
| VPS11 (UniProt Q9H270) | 0.031 (inactive) |
| VAC14 (UniProt Q08AM6) | 0.005 (inactive) |
| VAV1 (UniProt P15498) | -0.034 (inactive) |
| UTP18 (UniProt Q9Y5J1) | -0.085 (inactive) |
| ZHX1 (UniProt Q9UKY1) | -0.144 (inactive) |
